Experimental data taken from paper PMC4552634, “A New Set of Chemical Starting Points with Plasmodium falciparum Transmission-Blocking Potential for Antimalarial Drug Discovery” (PLoS ONE, 2015).
Like-named read-outs stand apart in the source and are kept apart here. The whole screen tested about 13,000 compounds, of which about 3,200 (25%) showed an effect of 50% or more. Some of the results follow.

Test system: P. falciparum stage V gametocytes
Design: BacTiter-Glo ATP luminescence viability of purified stage V gametocytes in 384-well plates, per cent inhibition versus DMSO
Conditions: 48 h, 5 µM, inhibitor

Compound | % Inhibition [%] | % Inhibition (% Inhibition) [%]
CC(Sc1nc(-c2ccccc2)c(-c2ccccc2)o1)C(=O)NC1CC1 (centres unmarked) [TCMDC-125313] | 34.01 | 
Nc1ncc(-c2cccc(F)c2)cc1-c1nc2ccc(F)cc2[nH]1 [TCMDC-133132] | -10.73 | 
OC(c1ccccc1)C1CN(Cc2ccccc2)CCC1(O)c1ccccc1 (centres unmarked) [TCMDC-125518] | -9.589 | 
NC(N)=Nc1nc(CCCCCCCCc2csc(N=C(N)N)n2)cs1 [TCMDC-137552] | 85.12 | 
CC(C)CNCc1cccc(-c2ccccc2CNC2CCN(Cc3ccccc3)CC2)c1 [TCMDC-140469] | 76.18 | 
CCOc1ccc(C(=O)Nc2ccc(-c3nc4ccccc4[nH]3)cc2)cc1[N+](=O)[O-] [TCMDC-125221] | -12.2 | 
COc1cc(Nc2nccc(N3CCC(NC(=O)c4cccc(C#N)c4)C3)n2)cc(OC)c1OC (centres unmarked) [TCMDC-133620] | 1.02 | 
Cc1cc(OCCCN2CCC(NS(=O)(=O)c3ccc(Cl)c(Cl)c3)CC2)c2ccccc2n1 [TCMDC-136278] | -51.1 | 
COc1ccc(C(=O)C2CC2CN(C)CCC(O)c2ccc(Cl)c(Cl)c2)cc1 (stereo not drawn) [TCMDC-136792] | -25.71 | 
CCC(C)NC(=O)CN1CN(c2ccccc2)C2(CCN(C(=O)c3ccc(C(C)(C)C)cc3)CC2)C1=O (centres unmarked) [TCMDC-125176] | -75.94 | 
O=C(N[C@H]1CCN(Cc2ccc(OC3CCN(Cc4ccccc4)CC3)c(Cl)c2)C1)c1ccc(Cl)c(Cl)c1 [TCMDC-140277] | 30.17 | 
O=C(Nc1ccc(Cn2ncc(N3CCCNCC3)c(Cl)c2=O)cc1)Nc1ccc(F)cc1[N+](=O)[O-] [TCMDC-141926] | -31.19 | 
CCOC(=O)C(C)(C)Oc1ccc(C(=C2CC(C)(C)CC(C)(C)C2)c2ccc(O)cc2)cc1 [TCMDC-135525] | -61.64 | 
CC(C)CCNC(=O)C1Cc2c([nH]c3ccc(Br)cc23)C2(CCN(Cc3ccccc3)CC2)N1 (centres unmarked) [TCMDC-141178] | 102.8 | 
O=c1[nH]c2ccc3[nH]cccc3c2c1C=Nc1ccc(N2CCN(CCO)CC2)cc1 [TCMDC-138634] | -29.23 | 
COCCOc1ccc(C(F)(F)F)cc1NC(=O)Cc1c(F)cccc1Cl [TCMDC-125025] | -70.46 | 
O=C(/C=C/c1ccc(Cl)c(Cl)c1)N1CCC(CNCc2cccc3cc[nH]c23)CC1 [TCMDC-134168] | -34.36 | 
CC(C)CNCc1ccc(-c2cccc(-c3nc4ccccc4[nH]3)c2)cc1 [TCMDC-132547] | 59.79 | 
CN(CCCNCc1ccc2ccccc2c1)CCCNCc1ccc2ccccc2c1 [TCMDC-137908] | 106.3 | 
COC(=O)c1cc(C(=O)CN(Cc2ccccc2)C(C)C)ccc1O [TCMDC-131766] | 18.13 | 
Cc1ccccc1-c1cc(=O)c2cc(NC(=O)c3cccs3)ccc2o1 [TCMDC-124947] | 11.18 | 

Compound | % Inhibition [%] | % Inhibition (% Inhibition) [%]
CC(C)CNCc1cccc(-c2cccc(CNCCCN3CCN(C)CC3)c2)c1 [TCMDC-140483] | 101.9 | 
Cc1c2ccncc2c(C)c2c1[nH]c1cc(Cc3ccccc3)c(O)cc12 [TCMDC-132053] | 89.31 | 
CCOc1cc(C)ccc1C1CCN(CCN2CCC(CNC(=O)c3ccc(-c4ccc(C(F)(F)F)cc4)cc3)CC2)CC1 [TCMDC-138805] | 96.77 | 
CCCNC(=O)c1ccnc(-c2ccc(CNC3Cc4ccccc4C3)cc2)c1 [TCMDC-134255] | 1.364 | 
CNS(=O)(=O)Cc1ccc(Nc2nccc(Nc3cccc4c3cnn4C(=O)Nc3ccccc3)n2)cc1 [TCMDC-136315] | 19.26 | 
Cc1ccc(-c2cc(C(=O)Nc3ccc(S(=O)(=O)N4CCCCC4)cc3)[nH]n2)c(O)c1 [TCMDC-124305] | -41.04 | 
N=c1n(CCN2CCCCC2)c2ccccc2n1CC(O)c1ccc(Cl)c(Cl)c1 (centres unmarked) [TCMDC-124064] | 91.16 | 
CN(c1ccc(C(=O)N[C@@H](CCC(=O)O)C(=O)O)cc1)S(=O)(=O)c1ccc2nc(N)[nH]c(=O)c2c1 [TCMDC-137344] | 2.989 | 
COc1cccc(CC(=O)N2CCC(n3c(C)nc4ccc(F)cc43)CC2)c1 [TCMDC-124792] | 80.7 | 
Cc1ccc(CCC(C)NCC(O)c2cccc(Cl)c2)cc1 (centres unmarked) [TCMDC-131436] | 13.72 | 
COc1ccc(-c2nc(NC(=O)Cc3ccc(OC)c(OC)c3)sc2C)cc1 [TCMDC-123619] | 10.74 | 
COc1ccc(C(=O)NCc2ccc(N)nc2C)cc1Nc1ncc(-c2cccc(N(C)C)c2)cn1 [TCMDC-132420] | -21.32 | 
CNCc1cccc2[nH]c(-c3ccc(Cc4cc(Cl)ccc4OCC(C)C)o3)nc12 [TCMDC-137044] | 60.59 | 
CN(C)CCNCc1ccc(-c2cccc(-c3nc4ccccc4[nH]3)c2)cc1 [TCMDC-132539] | 20.35 | 
O=C(Nc1cccc(OC2CCN(Cc3ccccc3)CC2)c1)c1ccc(Cl)c(Cl)c1 [TCMDC-139542] | 5.419 | 
O=C(Nc1ccc2c(c1)OCO2)c1cc(-c2cccnc2)nc2ccc(Cl)cc12 [TCMDC-125213] | -64.78 | 
Cc1ccccc1CNCC(O)c1cccc(C(F)(F)F)c1 (centres unmarked) [TCMDC-140393] | 2.038 | 
COC(=O)c1ccc(CC(C)NCC(O)c2cccc(C(F)(F)F)c2)cc1 (centres unmarked) [TCMDC-131435] |  | 22.12
Cc1ccnc(NC(c2cccc(OCc3ccccc3)c2)c2ccc3cccnc3c2O)c1 (stereo not drawn) [TCMDC-125558] | 93.78 | 
Cc1cc(N2CCCC2)nc(Nc2ccc(NC(=O)C3CCCC3)cc2)n1 [TCMDC-124964] | -12.42 | 
